High-throughput results deposited in PubChem BioAssay by Sanford-Burnham Center for Chemical Genomics.
Cardio protect: cardioprotection against H2O2-induced cell death, primary screen, uHTS, H9c2 cells, ATPLite luminescence; H9c2 cardiomyocytes, H2O2 injury protection, 2 h; protection from H2O2 cell death, % at 20 µM; 360,000 tested, 0.63% active;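 active means compounds giving at least 50% protection of heart cells from peroxide-induced death in the single-dose screen, raw or plate-pattern-corrected value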
CRFR2-BP antag: antagonists of CRF-BP/CRF-R2 complex, primary screen, cell-based, HEK293, calcium dye fluorescence, uHTS; CRF-induced calcium fluorescence; inhibition, % at 11.8 µM; 350,000 tested, 0.59% active;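 active means inhibition of the ligand-induced calcium signal above about 50% at the single tested concentration, limit read from the data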
aDG glyco up: activators of alpha-DG glycosylation, primary screen, uHTS, Pro5-aDG cells, AlphaScreen; alpha-DG glycosylation AlphaScreen (IIH6); 0% Pro5, 100% B10-LARGE cell signal; activation, % at 10 µM; 360,000 tested, 0.22% active;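 active means activation of at least 8% versus controls, or a plate z-score of at least 8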;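 further: Pro5 are CHO cells carrying HIG-tagged alpha-DG that lacks glycosylation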
PfGluPho inh: PfG6PD enzyme inhibitors, primary screen, biochemical, fluorescence intensity, uHTS; PfGluPho enzyme, NADPH resazurin-diaphorase fluorescence; inhibition, % at 20 µM; 350,000 tested, 0.78% active; AID 504690, 2011;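 active means inhibition reaching at least a set limit at 20 µM in the primary screen, cut at about 59% in these data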
FAS-TE inh: FAS thioesterase domain inhibitors, primary screen, biochemical, fluorescence intensity, uHTS; Fatty acid synthase (Homo sapiens), P49327; recombinant FAS-TE, OMFH fluorogenic substrate, fluorescence endpoint; inhibition, % at 15 µM; 360,000 tested, 0.67% active;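 active means compounds whose normalised, plate-corrected inhibition of enzyme fluorescence in the single-dose primary screen is 50% or more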
CRFBP-R2 agonist: agonists of CRF-BP/CRF-R2 complex, primary screen, cell-based, HEK293, calcium dye fluorescence, uHTS; activation, % at 13.2 µM; 350,000 tested, 0.46% active; calcium dye fluorescence (FLIPR); percent of saturating CRF peptide response; AID 588473, 2011;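 active means activation of at least 50%, plus an integration ratio under a set limit after plate pattern correction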
Numbers stand for hits; – = inactive; · = not tested or not shown. Sampled rows, rich in hits. Any-hit rate of the full collection: about 3.2%.

SMILES	Cardio protect	CRFR2-BP antag	aDG glyco up	PfGluPho inh	FAS-TE inh	CRFBP-R2 agonist
O=C(NCC1CCCO1)c1onc(CSc2ccc(F)c(F)c2)c1C(=O)O (stereo unspecified)	–	–	–	–	–	–
CN(C)c1nc(NCc2ccccc2)nc(SCC(=O)Nc2ccccc2Cl)n1	–	58	–	–	–	–
CN(Cc1ccccc1)C(=O)c1cccc(NC(=O)Cc2ccc(NC(=O)C3CCCN(C(=O)CCc4ccccc4)C3)cc2)c1 (stereo unspecified)	–	57.1	–	–	–	–
COCCN(Cc1ccccc1)C(=O)c1c(C)nn(-c2ccccc2)c1C	–	–	–	–	–	–
O=C(NNC(=O)C1CC1)c1ccccc1[N+](=O)[O-]	–	–	–	–	–	–
CCCc1nc2sc3c(c2c(=O)[nH]1)CCCC3	–	–	–	–	–	–
O=C1S/C(=C\c2ccc(O)c([N+](=O)[O-])c2)C(=O)N1c1ccccc1Cl	–	54.9	–	–	–	–
COc1ccc(CCN2C(=O)CC(N3CCN(S(=O)(=O)c4ccccc4)CC3)C2=O)cc1OC (stereo unspecified)	–	–	–	–	–	–
O=C1[C@H]2[C@@H](c3ccc(F)cc3)N3C(=O)N(c4cccc(Cl)c4)C(=O)[C@@]3(Cc3ccccc3)[C@H]2C(=O)N1C1CCCCC1	–	–	–	–	72	–
Cc1ccc(/C=C/C(=O)N2CCN(S(=O)(=O)c3c(C)c(C)cc(C)c3C)CC2)o1	–	–	–	–	–	–
C=CCn1c(CNc2ccccc2)nnc1SCC(=O)N/N=C/c1ccccc1O	63	–	–	–	–	–
CCn1cc(C(=O)NCc2ccc3c(c2)OCO3)c(=O)c2cc(S(=O)(=O)N3CCOCC3)ccc21	–	–	–	–	–	–
COC(=O)c1ccc(CN2C(=O)C(C)N(C(=O)c3c(F)cccc3F)c3ccccc32)cc1 (stereo unspecified)	–	58.4	–	–	–	–
CCOc1cc2[nH]c(=O)n(Cc3ccccc3)c(=O)c2cc1OCC	–	71	–	–	–	–
Nc1ncnc2c1ncn2[C@@H]1O[C@H](CNS(=O)(=O)c2cc(S(=O)(=O)c3ccccc3)cs2)[C@@H](O)[C@H]1O	–	–	–	–	–	–
COc1cccc(CN2CCC(n3nccc3NC(=O)C3CC3)CC2)c1	–	–	–	–	–	–
CC(C)(C)C(=O)NC(=S)NNC(=O)c1sc2ccccc2c1Cl	–	–	–	–	–	225.8
O=C(CSc1ncc(-c2ccccc2)n1C1CCCC1)N1CCc2ccccc21	–	–	–	–	–	102
Oc1cccc(Nc2c3ccccc3nc3ccccc23)c1	–	–	–	–	–	–
O=C(O)CSc1cc(C(=O)c2cc(F)ccc2O)cn2c(=O)c3c(-c4ccccc4)csc3nc12	–	–	–	–	66.4	–
O=C(NC(=S)NCCc1ccccn1)c1ccco1	–	53	–	–	–	–
CCCNC(=O)Cn1c(=O)/c(=C/c2ccc(-c3ccc([N+](=O)[O-])cc3)o2)s/c1=C\C(=O)C(C)(C)C	–	–	–	–	–	164.6
CCOc1ccc(/C=C/C(=O)c2cc(Br)ccc(=O)c2O)cc1	53	–	–	–	–	–
CC(C)C(=O)NC(=S)Nc1ccccc1N1CCN(C(=O)c2ccc(Cl)cc2)CC1	51.9	–	–	–	–	–
CS(=O)(=O)N(CC(=O)N1CCCCCC1)c1cccc(F)c1	–	–	–	–	–	–
SMILES	Cardio protect	CRFR2-BP antag	aDG glyco up	PfGluPho inh	FAS-TE inh	CRFBP-R2 agonist
Cn1c(=O)c2c(nc(N3CCOCC3)n2C/C=C/c2ccccc2)n(C)c1=O	–	–	–	–	–	–
CN1OC[C@@H]2CN(S(=O)(=O)c3cc(Cl)cc(Cl)c3)[C@H](c3ccc(-c4ccc(C#N)cc4)cc3)C[C@@H]21	–	·	–	·	–	·
O=C(O)C1C2C=CC(O2)C1C(=O)Nc1ccc(S(=O)(=O)N2CCc3ccccc32)cc1 (stereo unspecified)	–	–	–	–	–	–
Cn1c(N)c(-c2ccccc2)c2ccc([N+](=O)[O-])cc2c1=O	–	–	–	–	–	123.2
COc1cc(-c2noc(C)c2C(=O)NCc2ccc3c(c2)OCO3)cc(OC)c1OC	–	–	–	–	–	–
Cc1noc(C)c1C(=O)N1CCC1(C)C(=O)NS(=O)(=O)c1cccc(F)c1 (stereo unspecified)	–	·	–	·	–	·
Cc1nnc(-c2ccc(N3CCOCC3)c([N+](=O)[O-])c2)o1	–	–	–	–	–	–
O=CNc1cc(-c2ccc(C(=O)NC3CC3)cc2)cn2c(-c3ccc(F)c(Cl)c3)cnc12	59.9	·	–	·	–	·
CCOc1cc(C)ccc1OCc1nnc(SCC(=O)c2cccc([N+](=O)[O-])c2)n1C	–	56	–	–	–	–
CN(C)CCCNC(=S)N1CCn2c(nc3ccccc32)C1	–	–	–	–	–	–
CC(C)Sc1snnc1-c1ccccc1	–	54	–	–	–	–
O=C(CCc1ccccc1)NNC(=S)NC(=O)c1ccc(Cl)cc1	·	–	·	–	·	99
COc1ccc(S(=O)(=O)Nc2ccccc2C(=O)NCc2cccnc2)cc1OC	–	–	–	–	–	–
Cc1ccc(S(=O)(=O)NC(=O)C2(C)CCN2C(=O)C2CC2)cc1 (stereo unspecified)	–	·	–	·	–	·
COc1ccc(NC(=O)Nc2ccc3c(c2)OCO3)c(C)c1	–	53	–	–	–	–
CC(=O)ON=C1C=CC(=C(C#N)c2ccccc2)C=C1	–	·	–	·	–	·
O=C(Nc1ccc(N2CCOCC2)cc1)c1ccc2nc(-c3ccco3)c(-c3ccco3)nc2c1	–	–	–	–	–	–
C#CCOCCOCCOCCNc1nc(N2CCN(C(=O)CCCCCCCCCCNC(=O)[C@H](CCCCN)n3cc(CCO)nn3)CC2)nc(N2CCN(C(=O)CCCCCCCCCCNC(=O)[C@H](CCCN=C(N)N)n3cc(C[C@@H](C)CC)nn3)CC2)n1	–	–	–	61.9	–	–
O=C(O)c1ccc(-c2nc(-c3ccc(Cl)cc3Cl)cs2)cc1	–	67	–	–	–	–
CSc1ccc(S(=O)(=O)NC2CC3CCC2C3)cc1 (stereo unspecified)	–	–	–	–	–	–
CCC(ONc1ccccc1C(F)(F)F)(C(=O)NN(C)C)c1ccccc1 (stereo unspecified)	52.7	–	–	–	–	–
Cc1cc(/C=C(/C#N)C(=O)O)c(C)n1-c1cccc2ccccc12	–	75.7	–	–	–	–
